# Test results from PubChem BioAssay (NCI).
# About 83,000 compounds went through this panel and 20% of them were active in at least one assay; those are over-represented in the sample as a whole.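 Compound tested at a single concentration for 48 hours in 96-well plates; a percent growth value below 10 was scored as active.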 Unmarked numbers belong to inactive results. Activity calls are given as the source filed them.
# Assays:
# Assay in all cases: NCI-60 one-dose screen, 48 h (100 = growth as untreated, 0 = no growth, -100 = all killed)
# Settings in all cases: 10 µM unless noted
# [1] = test system: HCT-15 colon
# [2] = test system: HT29 colon
# [3] = test system: SNB-75 CNS
# [4] = test system: SNB-19 CNS
# [5] = test system: U251 CNS
# [6] = test system: PC-3 prostate
# [7] = test system: SK-MEL-5 melanoma
# [8] = test system: UACC-62 melanoma
# [9] = test system: LOX IMVI melanoma
# [10] = test system: SK-MEL-28 melanoma
SMILES,growth [1],growth [2],growth [3],growth [4],growth [5],growth [6],growth [7],growth [8],growth [9],growth [10] [%]
COc1c(C(=O)/C=C/c2ccc(C)o2)c(O)cc2occc12,35.9%,65.2%,59.8%,76.5%,75.4%,72.2%,86.6%,58.6%,71.2%,
COc1ccc(-c2oc(=O)ccc2-c2cc(OC)c(OC)c(OC)c2)cc1F,68.2%,44.4%,106%,92.1%,81.9%,66.4%,66.5%,53.6%,67.4%,
O=C(/C=C/c1cccc([N+](=O)[O-])c1)c1ccc(Nc2nc(N3CCCCC3)nc(N3CCCCC3)n2)cc1,87.6%,88.6%,101%,100%,95.2%,89.3%,97.6%,91%,92.9%,
CCN(CC)CCCC(C)Nc1cnc(C(=O)Nc2cccc3ccc(OC)nc23)cn1 (stereo not drawn),-25.6% (active),-47.2% (active),75.9%,94.9%,56.1%,69.5%,5.4% (active),-57.8% (active),-89.9% (active),
CCN(CC)CCCC(C)Nc1cnc(C(=O)Nc2cc(C)cc3cccnc23)cn1 (stereo not drawn),59.9%,37.3%,78.3%,89.2%,78.4%,83.1%,83.1%,98.6%,87%,
CC1(C)CC[C@]2(C(=O)N3CCNCC3)CC[C@]3(C)C(=CC[C@@H]4[C@@]5(C)CCC(=O)C(C)(C)[C@@H]5CC[C@]43C)[C@@H]2C1,105%,107%,91.6%,98%,105%,101%,102%,98.9%,95.7%,
CNCc1cccc2c1OCCOCCOCCC(C)S(=O)(=O)c1ccc(cc1)-c1cnc(N)c(n1)C(=O)N2 (stereo not drawn),17.8%,15.1%,10.5%,53.8%,19.2%,32.3%,78.8%,60.6%,48.8%,
COc1cc2nccc(Oc3ccc(NC(=O)C4(C(=O)Nc5ccc(F)cc5)CC4)cc3)c2cc1O,61.8%,95.1%,34%,82%,66%,57.1%,66.4%,34.8%,39.8%,
O=C(OCc1ccc2c(Br)cc(Br)c(O)c2n1)c1cc2ccccc2[nH]1,-66.7% (active),-82.5% (active),-46.3% (active),45.6%,22.7%,-55.6% (active),-47.5% (active),-83% (active),-93.4% (active),
Cc1ccc(O)c(Cc2ccccc2)c1,107%,97.2%,74.9%,96.9%,94.6%,79.9%,109%,90.2%,96.4%,108
COc1cc(C2CC(c3cccc(Nc4ccnc5cc(Cl)ccc45)c3)=NN2c2ccc(Cl)cc2)cc(OC)c1OC (stereo not drawn),54.2%,76%,62.4%,85.9%,75.2%,51%,34.2%,9.05% (active),43.5%,51.4
COc1cccc2nc(Nc3cccc(NC(=O)c4ccc(N5CCN(C)CC5)c(C(F)(F)F)c4)c3)ccc12,-10.4% (active),-67.7% (active),-7.68% (active),48.4%,-24.6% (active),22%,48.8%,-38.4% (active),-96.7% (active),
CC1=C(C(=O)Nc2ccc(F)cc2)C(c2ccccc2)C2=C(CC(C)(C)CC2=O)N1 (stereo not drawn),77.8%,96.3%,65.8%,87.4%,69.8%,54.6%,38.2%,55.6%,79%,68
C=C(C)C1CCC2(C(=O)O)CCC3(C)C(CCC4C5(C)CCC(O)C(C)(C)C5CCC43C)C12 (stereo not drawn),26.9%,-9.19% (active),-24.8% (active),9.23% (active),-45.3% (active),8.63% (active),-75.8% (active),50.5%,8.78% (active),
COc1ccc(-c2cn(-c3cccc(C(=O)/C=C/c4ccc(O)c(OC)c4)c3)c(=O)[nH]2)cc1,8.88% (active),-21.6% (active),1.36% (active),67.4%,4.66% (active),20.2%,22.7%,40.8%,-13.9% (active),
CCCCCCCCCC1=NC(C)(C)CN1C(C)(C)CO,82.2%,49.2%,102%,92.1%,82.6%,83.8%,84%,98.8%,85.6%,131
COc1cc(OC)cc(-c2n/c(=C\c3c(O)[nH]c4ccc(Cl)cc34)cc3c2=Nc2ccccc2-3)c1,84.2%,15.6%,93.7%,79.5%,17.6%,69.3%,92.9%,104%,18.8%,109
Cc1[nH]nc2ccc3nc(-c4ccc5[nH]ncc5c4)c4c(c3c12)CCCC4,16.2%,22.1%,6.45% (active),35.8%,26.4%,26.5%,10.4%,10.1%,29.6%,
COc1ccc(-c2nc(-c3cc(OC)cc(OC)c3)[nH]c2-c2ccc(OC)cc2)cc1,45.3%,17.3%,86.1%,61.2%,45.6%,27.5%,14.9%,37%,61.3%,67.4
COC(=O)CNS(=O)(=O)c1ccc2c(c1)Cc1cc(S(=O)(=O)NCC(=O)OC)ccc1-2,102%,112%,91.6%,100%,100%,92.9%,98.2%,93.3%,97%,
CN1CCN(Cc2ccc(NC(=O)c3cncc(C#Cc4ccc(N)nc4)c3)cc2C(F)(F)F)CC1,7.71% (active),3.36% (active),4.55% (active),37.2%,14.9%,15.6%,-5.69% (active),-5.85% (active),-25.8% (active),
N#Cc1nc(-c2cccc(Br)c2)cc(-c2ccc(Nc3nc(N4CCCCC4)nc(N4CCCCC4)n3)cc2)c1N,-39% (active),-24.6% (active),-45.1% (active),52.7%,-15.8% (active),12%,-49.3% (active),-35.9% (active),-95.7% (active),
CCN(C)CCCOc1ccc(/C(=C(\C)Cc2cccc(OC)c2)c2ccc(OC(C)=O)cc2)cc1,101%,102%,81.7%,102%,97.1%,98.1%,99.1%,98.4%,97.2%,
CN(C)c1ccc(/C=N/Nc2nnc3n2N=C(c2ccc(Cl)cc2)CS3)cc1,92.5%,105%,96.3%,89.6%,95%,82.1%,92.1%,98.6%,98.8%,
COc1ccc2[nH]c(C(=O)OCc3ccc4c(Br)cc(Br)c(O)c4n3)cc2c1,-62.1% (active),-73.6% (active),-75.5% (active),43.1%,-28.3% (active),-64.9% (active),-89.6% (active),-79.5% (active),-95.4% (active),
CC(C)c1ccc(Cn2ccc3c4c(N)nc(NC5CC5)nc4ccc32)cc1,-80.6% (active),-76.2% (active),-94.4% (active),-85.1% (active),-95.1% (active),-82% (active),-96.1% (active),-93.1% (active),-90.2% (active),
O=C(OCc1ccc2c(Cl)cc(Cl)c(O)c2n1)c1cc2ccccc2[nH]1,-50.2% (active),-81.1% (active),-94.8% (active),34.8%,-92.6% (active),-79.8% (active),-97.6% (active),-70.7% (active),-91.2% (active),
COc1cc2nccc(Oc3ccc(NC(=O)C4(C(=O)Nc5ccc(F)cc5)CC4)cc3)c2cc1OC(=O)c1ccc(N)cc1,25.9%,1.03% (active),-34.6% (active),37.6%,7.81% (active),25.4%,34%,40.1%,-51.4% (active),
